HSF1 inh: HSF1 inhibition | 300,000 tested, 0.77% active | activity change, negative = inhibition, % at 7.5 µM (by protocol) | NIH3T3-HGL HSE-luciferase, MG132-induced, luminescence 8 h; active compounds read low;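 active means more than half of replicate wells show activity change below -50%, luminescence cut by over half; inconclusive means some wells, but at most half, below -50%; inactive means no replicate well below -50%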;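 further: luciferase reports HSF-1 transcriptional activity via heat shock element; 0% = median of DMSO wells and -100% = zero luminescence signal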
HSF1 activator: increases HSF-1 driven luciferase reporter signal | activation, % at 9 µM | NIH3T3-HGL HSF-1 luciferase reporter, MG132, 8 h; 100% = twice DMSO control signal | 300,000 tested, 1.7% active;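 active means mean replicate activation of at least 50% with a set share of replicates each reaching 50%; inconclusive means only one of those two conditions met; inactive means mean below 50% and too few replicates reaching it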;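 further: 0% = median of the neutral control wells and 100% = twice that signal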
Vif inh: HIV Vif inhibition; HEK293T cells, Vif self-association by quenched fluorescence, imaging, 24 h; inhibition, % at 7.49 µM; 340,000 tested, 0.35% active; AID 602346; in the data active means inhibition above about 50%, passing the limit was not always enough; inconclusive means no clear call, values can overlap the other calls; inactive means below about 31%
esBAF inh: blocks esBAF chromatin remodeling in mouse ES cells; reporter increase, % at 12.5 µM; Bmi1-luciferase knock-in reporter, 24 h; 100% = twice the neutral-well signal; 350,000 tested, 2% active; in the data active means activation above about 40%; inconclusive means no clear call, values can overlap the other calls;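 further: 0% = median of the plate's neutral control wells and 100% = double that signal; a rise in the Bmi1 reporter signal indicates esBAF inhibition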
* hit, by the source's call. Shown are actives, neighbours in structure and some others; about 3.4% of the full set was active somewhere.

COc1ccc(NC(=O)N(C)C[C@@H]2Oc3ncc(-c4ccc(C#N)cc4)cc3C(=O)N([C@@H](C)CO)C[C@@H]2C)cc1 was read as esBAF inh 3.
For CC(C)CC#Cc1cnc2c(c1)C(=O)N([C@H](C)CO)C[C@H](C)[C@@H](CN(C)Cc1cccc(F)c1)O2 the results were esBAF inh -13.
For CCCNC(=O)N[C@H]1CC[C@H](CC(=O)N2CCN(C)CC2)O[C@@H]1CO the results were esBAF inh -2.
Screening C[C@H](CO)N1C[C@H](C)[C@@H](CN(C)C(=O)Nc2ccc(F)cc2)OCCCC[C@H](C)Oc2ccc(NC(=O)Nc3ccccc3)cc2C1=O returned esBAF inh -3.
For COc1cc(OC)cc(-c2cc3ccc(OC)cc3cn2)c1 the results were Vif inh 18 and esBAF inh 24.
Screening C/C=C/c1ccc([C@@H]2[C@@H](CNC(=O)C3CC3)N(C(=O)NCCC)[C@H]2CO)cc1 returned esBAF inh -7.
`CNC(=O)c1ccc(-c2nc(-c3ccccc3)cs2)cc1` gave HSF1 inh 17, HSF1 activator 26, Vif inh -7 and esBAF inh 52*.
Screening O=C(CSc1nnc(Cc2ccccc2)o1)N1CCCC1 returned HSF1 inh -2, HSF1 activator -15 and Vif inh -8.
Screening Cc1cc(C)n2nc(-c3ccsc3-n3c(C)ccc3C)cc2n1 returned HSF1 inh -6, HSF1 activator 4, Vif inh 3 and esBAF inh -7.
For O=C(Nc1ccccc1N1CCN(C(=O)c2ccc(Cl)cc2)CC1)c1cccc([N+](=O)[O-])c1 the results were HSF1 inh 33, HSF1 activator 71* and Vif inh 4.
`Cc1nc(SCc2ccc(Br)cc2)[nH]c(=O)c1C` gave Vif inh 52*.
O=C(O)c1ccc(C=NN2CCCCCC2)cc1 was read as Vif inh 14 and esBAF inh 47*.
O=c1[nH]cnc2scc(-c3ccc(-c4ccccc4)cc3)c12 was read as HSF1 inh 14, HSF1 activator 58*, Vif inh -8 and esBAF inh 24.
CN(C)CCNC(=O)/C(=C/c1ccc(-c2cccc(Cl)c2)o1)NC(=O)c1ccccc1 was read as HSF1 inh 24, HSF1 activator 66* and Vif inh 5.
For Cc1ccc(/C=N\Nc2cn[nH]c(=O)c2Cl)cc1 the results were HSF1 inh 13, HSF1 activator 26, Vif inh 10 and esBAF inh 53*.
`CCc1noc(C)c1C(=O)N1CCN(c2ccc([N+](=O)[O-])cc2)CC1` gave Vif inh 1 and esBAF inh 1.
Screening O=c1[nH]ncc(N/N=C/c2ccccc2)c1Cl returned HSF1 inh -3, HSF1 activator -2, Vif inh 6 and esBAF inh -2.
Screening NS(=O)(=O)c1ccc(CCNC(=O)c2ccc([N+](=O)[O-])s2)cc1 returned HSF1 inh 44, HSF1 activator 94*, Vif inh 25 and esBAF inh -2.
For Cc1cc(OCC(=O)Nc2sc3c(c2C#N)CC(C)(C)NC3(C)C)c(C(C)C)cc1Cl the results were HSF1 inh -55*, HSF1 activator -65, Vif inh -11 and esBAF inh -12.
For O=C(c1cc(-c2cccc(Cl)c2)on1)N1CCCCCC1 the results were HSF1 inh 19, HSF1 activator 3, Vif inh -10 and esBAF inh 63*.
For O=C(NC(=S)Nc1ccc2c(c1)OCCO2)c1ccccc1F the results were HSF1 inh 23, HSF1 activator 86*, Vif inh -3 and esBAF inh 54*.
`CCCCN(C(=O)c1ccc(S(=O)(=O)N(C)C)cc1)c1nc2ccccc2s1` gave HSF1 inh -8, HSF1 activator -10 and Vif inh -3.
`Cc1cccc(Cc2nnc(CCC(=O)N(C)CCc3ccccc3)o2)c1` gave HSF1 inh 40, HSF1 activator 64*, Vif inh 7 and esBAF inh inconclusive.
`Cc1cc(C(C)(C)C)cc(S(=O)(=O)Nc2ccc(O)c(C(=O)O)c2)c1C` gave HSF1 inh 2, HSF1 activator 0, Vif inh 25 and esBAF inh -2.
Screening c1cncc(Nc2nc(-c3cccs3)cs2)c1 returned HSF1 inh -4, HSF1 activator -1, Vif inh -12 and esBAF inh 69*.

Screening results (PubChem)
